The list is not random: actives were taken first. Their share in the collection is about 3.2%.
Sm TGR inh: inhibitors of Schistosoma mansoni thioredoxin glutathione reductase | purified TGR, DTNB reduction, TNB absorbance 405 nm | Potency, µM (top dose mostly 114 µM), without a hit: top-dose activity change, negative = inhibition, most hits filed as inhibitors | 3% of 360,000 active | AID 485364; further: nearly all actives have a fitted effect of over 60% in size
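Kinetic colorimetric format: TGR-catalysed, NADPH-driven DTNB reduction monitored via TNB absorbance. Enzyme dispensed at 20 nM; compound exposure 15 min at room temperature before reaction start.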
AmpC inh no detg: AmpC beta-lactamase inhibition without detergent; AmpC nitrocefin hydrolysis, absorbance 480 nm, 0.0001% Triton; Potency, µM (top dose mostly 57.1 µM), inactives show at the top dose activity change, negative = inhibition, usual class: inhibitors; 0.52% of 330,000 active; AID 485341;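 further: plate controls were no compound for no effect and no enzyme for full effect; nearly all actives have a fitted effect of over 20% in size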
Target sequence (P00811 whole entry, looked up): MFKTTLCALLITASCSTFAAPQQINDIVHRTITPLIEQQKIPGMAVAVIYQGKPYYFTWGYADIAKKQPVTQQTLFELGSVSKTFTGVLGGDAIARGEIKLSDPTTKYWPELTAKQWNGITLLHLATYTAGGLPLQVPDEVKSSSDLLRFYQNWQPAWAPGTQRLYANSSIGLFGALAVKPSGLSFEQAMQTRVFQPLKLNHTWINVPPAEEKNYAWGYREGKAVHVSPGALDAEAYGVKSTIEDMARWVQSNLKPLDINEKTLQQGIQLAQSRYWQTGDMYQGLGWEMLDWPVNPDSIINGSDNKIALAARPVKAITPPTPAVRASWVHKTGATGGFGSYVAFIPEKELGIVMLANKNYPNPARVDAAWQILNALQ
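AmpC (5.3 nM in the dispensed reagent) in 20 mM phosphate pH 7.0 with 0.01% (detergent screen) or 0.0001% Triton X-100 was preincubated with compounds for 15 min at room temperature. Nitrocefin was then added from an 800 uM solution, and hydrolysis was followed at 480 nm.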
RE007 growth inh: less growth of the S. pombe RE007 Vpr strain. AID 651644. S. pombe RE007 Vpr strain, BacTiter-Glo ATP luminescence, 24 h. Potency, µM (series often up to 92.2 µM), for inactives: at the top dose activity change, negative = less growth, hits mostly inhibitors. 0.21% of 360,000 active; active means well fitted falling curve with a large enough effect; inconclusive means small, poorly fitted or top-dose-only effect; inactive means no such curve, though single readings can be large or run the other way; further: nearly all actives have a fitted effect of over 50% in size
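Fission yeast RE007 carrying one integrated HIV-1 vpr copy, seeded at OD 0.01 in PMG+AL medium with 23 nL pinned compound. Grown 24 h at 30 degrees; viability read by BacTiter-Glo luminescence after 5 min.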
AMA1 RON2 block: AMA1-RON2 (P. falciparum) interaction inhibition; AlphaScreen AMA1-biotinylated RON2 peptide binding; Potency, µM (titrated, usually from 58.2 µM), for the others: top-dose activity change, negative = inhibition, most hits filed as inhibitors; 0.2% of 360,000 active;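 further: 0% = vehicle wells and -100% = peptide control; nearly all actives have a fitted effect of over 45% in size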
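AMA1 (3D7) with his tag at 25 nM final met compounds first, then biotinylated RON2 peptide at 25 nM; detection used donor plus acceptor beads, 10 µg/mL apiece, read by AlphaScreen after 30 min at room temperature.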
AmpC detergent: AmpC beta-lactamase inhibition with detergent present | P00811 | AmpC hydrolysis of nitrocefin, absorbance 480 nm, 0.01% Triton | Potency, µM (highest dose often 114 µM), for the others: at the top dose activity change, negative = inhibition, hits mostly inhibitors | 0.041% of 370,000 active | AID 485294;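 further: 0% = no-compound wells and -100% = no-enzyme wells; nearly all actives have a fitted effect of over 25% in size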
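AmpC (5.3 nM in the dispensed reagent) in 20 mM phosphate pH 7.0 with 0.01% (detergent screen) or 0.0001% Triton X-100 was preincubated with compounds for 15 min at room temperature. Nitrocefin was then added from an 800 uM solution, and hydrolysis was followed at 480 nm.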
* hit, by the source's call; ? = inconclusive; · = no result shown; [ ] = remark or other dose. Unless noted, the call rests on the fitted dose curve; in most records, active means well fitted curve in the direction sought with a large enough effect; inconclusive means small, poorly fitted or top-dose-only effect, or another doubt; inactive means no such curve, though single readings can be large; an effect the other way counts as inactive or inconclusive. Unless noted, on the % scale 0 is the no-effect control and ±100 the full control effect; potency means the concentration at half of the fitted maximal effect.

SMILES	Sm TGR inh	AmpC inh no detg	RE007 growth inh	AMA1 RON2 block	AmpC detergent
C/C(=N/NS(=O)(=O)c1ccc(Cl)cc1)c1ccncc1	28.2µM*	-21.0%	1.4%	-8.4%	?
O=C1CCCN1CCCNC(=S)Nc1ccc(Br)cc1Cl	14.1µM*	-3.7%	0.9%	17.8%	-12.2%
Cc1ccc(S(=O)(=O)N2CCCc3cc(NC(=O)c4ccccc4Cl)ccc32)cc1	6.9%	·	·	·	-3.0%
Nc1nc2c(s1)CCc1c-2cnn1-c1ccccc1	2.82µM*	-49.2%	·	8.3%	89.1µM*
COc1ccc(NC(=O)Cn2c(=O)n(CCCCCC(=O)NCc3ccc4c(c3)OCO4)c(=O)c3sccc32)cc1Cl	-2.6%	·	·	·	23.5%
Cc1cccc(Cn2cccc2CNS(=O)(=O)c2ccc(C)c(C)c2)c1	-5.4%	·	·	·	6.3%
COc1ccc(Nc2c(-c3ccc(Cl)cc3)nc3cnccn23)cc1OC	-4.7%	·	·	·	2.3%
COc1cc(/C=N/Nc2ccccc2)ccc1O	39.8µM*	-26.4%	90.2%	3.1%	2.8%
CC(=O)C1=NOC2C(=O)N(c3ccc(Cl)cc3)C(=O)C12 (centres undefined)	3.55µM*	-30.3%	-5.0%	1.3%	4.2%
COC(=O)C1CCN(S(=O)(=O)c2ccc(N3CCCCS3(=O)=O)cc2)CC1	-0.3%	·	·	·	-4.2%
Cc1nnc(SCC(=O)N2CC(=O)Nc3ccccc32)n1C	3.5%	-13.6%	0.3%	0.0%	-5.0%
CCc1nnc(SCc2cccc(F)c2)c2cc3sc(C)cc3n12	1.2%	·	·	·	-3.9%
Cc1noc(C)c1C(=O)NNc1ccc(C(C)C)cc1	20µM*	-4.2%	14.5%	-12.4%	-3.5%
Cc1ccnc(SC2CC(=O)N(c3ccc(Br)cc3)C2=O)n1 (centres undefined)	50.1µM*	-10.8%	35.7%	18.3%	-17.9%
CCn1c(C)c(C2N3CC4(C)CN2CC(C)(C3)C4=O)c2ccccc21 (centres undefined)	2.0%	·	·	·	1.9%
c1ccc(-c2ccc(C3=Nn4c(nnc4-c4cccs4)SC3)cc2)cc1	7.6%	-19.6%	22.4%	-25.1%	-6.0%
Cc1cccc(NC(c2ccc(O)cc2)c2ccc3ccc(C)nc3c2O)n1 (centres undefined)	0.355µM*	-24.1%	-1.3%	4.6%	5.6%
Cc1cc(C(=O)N/N=C/c2ccc3c(c2)OCO3)c(C)n1-c1ccc(F)cc1	-18.7%	-43.8%	-16.1%	0.8%	3.3%
Cn1c(SCc2ccc(C(F)(F)F)cc2)nc2c([nH]c3ccccc32)c1=O	6.8%	·	·	·	8.6%
O=C(OCC1CCCO1)c1ccc2c(c1)N(Cc1cccc(Cl)c1)C(=O)c1ccccc1S2(=O)=O (centres undefined)	10.8%	·	·	·	0.4%
O=C(N[C@@H](Cc1ccccc1)C(=O)O)c1ccncc1	-33.1%	-26.7%	7.9%	-11.5%	-4.0%
Cc1ccn2c(=O)cc(COc3ccc(NC(=O)COc4ccc(C)c(C)c4)cc3)nc2c1	-1.3%	·	·	·	-1.4%
C=CC#CC1(O)CC(C)[N+](C)(C)CC1C (centres undefined)	12.6µM*	-1.1%	60.9%	13.6%	4.0%
CCOC(=O)CCC(=O)N1CCNC(=O)C1	14.0%	11.2µM*	4.9%	-3.0%	5.6%
Cc1ccc(NC(=O)NNC(=O)c2cc3ccccc3cc2O)cc1	1.3%	10µM*	-8.0%	67.5%	-1.5%
SMILES	Sm TGR inh	AmpC inh no detg	RE007 growth inh	AMA1 RON2 block	AmpC detergent
COc1ccc(NC(=O)Cn2c(CCC(=O)O)ccc2-c2ccccc2)cc1Cl	-23.3%	·	·	·	-0.9%
COc1ccc(C(CNC(=O)c2oc3ccccc3c2C)N2CCCCC2)cc1 (centres undefined)	-1.3%	·	·	·	16.2%
Cc1ccccc1NC(=O)CSc1nc(N)c2c3c(sc2n1)CSC(C)(C)C3	-2.5%	15.8µM*	-3.9%	-15.2%	?
CC(=O)c1ccc(N2CCN(C(=O)c3cc4ccc5cccnc5c4[nH]3)CC2)cc1	-10.9%	·	·	·	18.1%
CCOC(=O)NC(NC(=S)Nc1ccc(OC)cc1)C(Cl)(Cl)Cl (centres undefined)	-9.3%	-52.7%	9.1%	-8.1%	?
COc1ccccc1N1CCN(CC(=O)c2ccc(F)cc2)CC1	22.4µM*	-6.0%	-2.2%	-40.8%	-10.9%
O=C(c1ccccc1)N1CCN(C(=O)c2nn3c(C(F)(F)F)cc(-c4ccco4)nc3c2Br)CC1	39.8µM*	34.3%	5.2%	-6.2%	-2.4%
CCCCc1nn2c(=O)cc(COC(=O)c3ccccc3C)nc2s1	-0.1%	·	·	·	19.0%
O=C(O)CN1C(=O)/C(=C/C=C/c2ccccc2)SC1=S	-7.6%	-13.5%	6.4%	13.8%	?
C=CC#CC[N+]1(CC#Cc2ccccc2)CCOCC1	39.8µM*	38.7%	6.6%	?	-4.2%
Cc1cc(C)nc(SC2CC(=O)N(c3ccc(Br)cc3)C2=O)n1 (centres undefined)	50.1µM*	1.9%	5.3%	4.4%	5.9%
Cc1ccc(OCC(=O)Nc2ccc(S(=O)(=O)Nc3cc(C)nc(C)n3)cc2)c(Br)c1	-5.9%	·	·	·	1.3%
Cc1[nH]c2ccccc2c(=O)c1C(=O)/C=C/c1ccccc1	31.6µM*	-36.7%	-10.5%	-19.9%	4.6%
NC(=O)c1c(NC(=O)CSc2nnc(-c3ccccc3)n2CC2CCCO2)sc2c1CCC2 (centres undefined)	28.2µM*	72.0%	4.9%	-0.3%	?
N#Cc1ccsc1NC(=O)CCS(=O)(=O)c1ccccc1	2.82µM*	17.1%	8.3%	0.0%	-7.1%
CC(C)(C)NC(=S)N/N=C\c1ccc(-c2ccc([N+](=O)[O-])cc2)o1	2.24µM*	?	-11.0%	42.0%	3.3%
COc1ccccc1-n1c(CCC(=O)O)ccc1-c1ccccc1	28.2µM*	-14.0%	-0.7%	-22.0%	-0.8%
CCOc1ccc(CNC(=O)C2CCCN(S(=O)(=O)c3ccc4c(ccn4C)c3)C2)cc1 (centres undefined)	1.4%	·	·	·	14.3%
COc1ccc(NC(=S)NC(NC(=O)c2ccccc2Cl)C(Cl)(Cl)Cl)c([N+](=O)[O-])c1 (centres undefined)	-2.6%	-36.0%	4.2%	-8.7%	-1.3%
O=C1Nc2ccccc2/C1=N\N=C\C1=C(N2CCOCC2)C(=C\c2ccccc2)/CC1	44.7µM*	-17.0%	·	·	2.1%
COC(=O)NC(NC(=S)Nc1ccc([N+](=O)[O-])cc1)C(Cl)(Cl)Cl (centres undefined)	20µM*	-39.8%	19.8%	10.5%	-6.5%
COc1ccc(/C=C2/SC(=O)N(CCC(=O)Nc3ccc(C)cc3)C2=O)cc1OC	4.9%	-1.6%	·	·	-7.2%
COc1ccc(NC(=O)CSc2oc(-c3ccco3)nc2S(=O)(=O)c2ccc(C)cc2)c(OC)c1	?	·	·	·	6.1%
COc1ccc(-c2ccc(CCC(=O)O)n2-c2ccccc2OC)cc1	11.2µM*	-16.5%	8.6%	-9.4%	-0.6%
COc1cc2c(=O)n(Cc3ccccc3)c(=O)n(CC(=O)Nc3cc(C(F)(F)F)ccc3Cl)c2cc1OC	2.9%	·	·	·	6.0%
CSc1nc2sc3c(c2c(=O)n1-c1ccc(C)cc1)CCCC3	-4.9%	·	·	·	-2.0%

Assay outcomes as filed in PubChem BioAssay.
